Data reported in publication PMC7862700, “An all-to-all approach to the identification of sequence-specific readers for epigenetic DNA modifications on cytosine”.

How the values were obtained:
Assay in all cases: DAPPL (digital affinity profiling via proximity ligation, sequencing); 10 mM Tris-HCl pH 7.5, 50 mM NaCl, 1 mM DTT, 4% glycerol, room temperature, 30 min; GST-TFs on glutathione beads, 16-mer random dsDNA library, 0.1% formaldehyde crosslink after washing; high values mean tight binding
FLI1 = target: T1, FLI1 (Homo sapiens, UniProt Q01543 1-452); settings: protein: recombinant; tags: N-terminal GST; dsDNA, one strand shown
T1 sequence: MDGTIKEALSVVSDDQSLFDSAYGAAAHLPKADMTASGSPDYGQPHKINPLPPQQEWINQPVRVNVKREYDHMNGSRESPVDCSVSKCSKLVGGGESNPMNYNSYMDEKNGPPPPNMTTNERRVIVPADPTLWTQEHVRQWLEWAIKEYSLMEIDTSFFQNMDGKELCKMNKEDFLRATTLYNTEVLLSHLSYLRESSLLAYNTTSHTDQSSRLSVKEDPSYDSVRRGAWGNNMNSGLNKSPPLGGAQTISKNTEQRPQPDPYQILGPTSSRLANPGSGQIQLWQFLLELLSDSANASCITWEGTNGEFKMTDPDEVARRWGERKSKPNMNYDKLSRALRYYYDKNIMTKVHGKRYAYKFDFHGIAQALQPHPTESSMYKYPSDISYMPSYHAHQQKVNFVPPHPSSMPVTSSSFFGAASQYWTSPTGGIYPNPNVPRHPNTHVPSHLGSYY
Method in brief: (§1)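 Each value of binding signal is a hexamer's read frequency for a factor divided by the same hexamer's frequency in the tag-only sample. Barcoded, bead-captured GST fusions of human transcription factors made in yeast were pooled with that sample and incubated with 200 nmole of a random double-stranded 16-mer DNA library in Tris/NaCl/DTT/glycerol buffer at room temperature for 30 min. Washing, 0.1% formaldehyde crosslinking, proximity ligation, PCR and Illumina NextSeq500 sequencing followed.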

ELK1 = target: T2, ELK1 (Homo sapiens, UniProt P19419 1-428); settings: protein: recombinant; tags: N-terminal GST; dsDNA, one strand shown
T2 sequence: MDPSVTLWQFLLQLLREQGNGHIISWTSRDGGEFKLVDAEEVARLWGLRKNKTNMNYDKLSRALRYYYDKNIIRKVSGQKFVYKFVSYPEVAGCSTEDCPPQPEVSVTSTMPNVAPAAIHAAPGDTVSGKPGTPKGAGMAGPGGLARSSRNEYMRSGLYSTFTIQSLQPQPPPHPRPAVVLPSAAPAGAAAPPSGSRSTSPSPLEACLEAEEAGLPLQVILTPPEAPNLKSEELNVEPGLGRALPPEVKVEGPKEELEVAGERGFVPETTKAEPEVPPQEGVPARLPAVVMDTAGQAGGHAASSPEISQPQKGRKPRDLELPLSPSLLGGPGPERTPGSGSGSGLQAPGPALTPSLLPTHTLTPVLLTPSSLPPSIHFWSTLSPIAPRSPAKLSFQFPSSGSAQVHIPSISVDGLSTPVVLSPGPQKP
Method in brief: as §1

GABPA = target: T3, GABPA (Homo sapiens, UniProt Q06546 1-454); settings: protein: recombinant; tags: N-terminal GST; dsDNA, one strand shown
T3 sequence: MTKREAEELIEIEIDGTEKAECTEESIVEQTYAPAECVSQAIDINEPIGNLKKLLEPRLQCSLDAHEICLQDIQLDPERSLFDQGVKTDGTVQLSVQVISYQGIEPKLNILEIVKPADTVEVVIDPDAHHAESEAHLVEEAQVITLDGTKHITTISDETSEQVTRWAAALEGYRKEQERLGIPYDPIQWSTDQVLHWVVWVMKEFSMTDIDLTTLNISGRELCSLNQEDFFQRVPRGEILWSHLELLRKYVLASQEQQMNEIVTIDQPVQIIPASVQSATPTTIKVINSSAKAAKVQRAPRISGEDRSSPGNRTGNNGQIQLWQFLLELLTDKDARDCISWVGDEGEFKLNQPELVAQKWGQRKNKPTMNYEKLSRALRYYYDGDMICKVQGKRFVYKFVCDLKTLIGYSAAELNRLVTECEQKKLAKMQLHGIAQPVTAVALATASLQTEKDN
Method in brief: as §1

ERG = target: T4, ERG (Homo sapiens, UniProt P11308 1-479); settings: protein: recombinant; tags: N-terminal GST; dsDNA, one strand shown
T4 sequence: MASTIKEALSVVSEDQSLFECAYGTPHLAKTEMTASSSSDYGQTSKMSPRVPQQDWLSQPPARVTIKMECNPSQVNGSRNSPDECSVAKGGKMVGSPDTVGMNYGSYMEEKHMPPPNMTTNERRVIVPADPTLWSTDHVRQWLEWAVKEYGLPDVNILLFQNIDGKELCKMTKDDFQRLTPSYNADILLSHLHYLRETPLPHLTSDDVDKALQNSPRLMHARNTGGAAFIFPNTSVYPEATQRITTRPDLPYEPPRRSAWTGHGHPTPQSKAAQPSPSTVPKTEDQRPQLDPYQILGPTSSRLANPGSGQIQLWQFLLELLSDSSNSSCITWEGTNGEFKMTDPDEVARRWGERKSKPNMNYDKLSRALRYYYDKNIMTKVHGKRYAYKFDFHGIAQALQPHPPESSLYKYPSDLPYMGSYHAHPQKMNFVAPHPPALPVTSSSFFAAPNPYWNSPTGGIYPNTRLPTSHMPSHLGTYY
Method in brief: as §1

ELF1 = ELF1 (Homo sapiens, UniProt P32519 1-619); settings: protein: recombinant; tags: N-terminal GST; dsDNA, one strand shown
ELF1, sequence (P32519 whole entry): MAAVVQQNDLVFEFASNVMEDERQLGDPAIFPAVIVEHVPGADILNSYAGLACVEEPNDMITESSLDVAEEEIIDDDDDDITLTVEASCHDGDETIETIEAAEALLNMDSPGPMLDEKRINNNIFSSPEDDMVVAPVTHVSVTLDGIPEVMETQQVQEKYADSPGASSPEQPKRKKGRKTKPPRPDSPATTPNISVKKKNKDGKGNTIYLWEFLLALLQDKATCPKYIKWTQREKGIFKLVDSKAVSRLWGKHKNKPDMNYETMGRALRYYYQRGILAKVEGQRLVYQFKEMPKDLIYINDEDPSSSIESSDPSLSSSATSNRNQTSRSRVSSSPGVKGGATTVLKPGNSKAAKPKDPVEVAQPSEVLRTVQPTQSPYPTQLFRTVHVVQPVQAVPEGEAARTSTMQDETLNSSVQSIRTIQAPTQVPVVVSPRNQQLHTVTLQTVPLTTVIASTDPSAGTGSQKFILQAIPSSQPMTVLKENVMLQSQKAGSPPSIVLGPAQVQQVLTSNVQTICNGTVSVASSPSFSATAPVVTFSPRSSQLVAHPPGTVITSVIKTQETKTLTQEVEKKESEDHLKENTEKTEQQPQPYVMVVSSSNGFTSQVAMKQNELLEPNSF
Method in brief: as §1

EHF = target: T5, EHF (Homo sapiens, UniProt Q9NZC4 1-300); settings: protein: recombinant; tags: N-terminal GST; dsDNA, one strand shown
T5 sequence: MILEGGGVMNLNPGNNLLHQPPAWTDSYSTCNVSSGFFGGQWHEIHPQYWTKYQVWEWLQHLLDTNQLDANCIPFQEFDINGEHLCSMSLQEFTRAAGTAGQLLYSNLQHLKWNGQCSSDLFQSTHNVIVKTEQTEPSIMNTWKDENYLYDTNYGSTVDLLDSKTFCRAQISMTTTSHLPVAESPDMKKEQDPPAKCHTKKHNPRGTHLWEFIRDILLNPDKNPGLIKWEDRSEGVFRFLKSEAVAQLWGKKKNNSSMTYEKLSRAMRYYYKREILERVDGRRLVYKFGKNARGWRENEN
Method in brief: as §1

SPI1 = SPI1 (Homo sapiens, UniProt P17947 1-270); settings: protein: recombinant; tags: N-terminal GST; dsDNA, one strand shown
Method in brief: as §1

SPIB = SPIB (Homo sapiens, UniProt Q01892 1-262); settings: protein: recombinant; tags: N-terminal GST; dsDNA, one strand shown
SPIB, sequence (Q01892 whole entry): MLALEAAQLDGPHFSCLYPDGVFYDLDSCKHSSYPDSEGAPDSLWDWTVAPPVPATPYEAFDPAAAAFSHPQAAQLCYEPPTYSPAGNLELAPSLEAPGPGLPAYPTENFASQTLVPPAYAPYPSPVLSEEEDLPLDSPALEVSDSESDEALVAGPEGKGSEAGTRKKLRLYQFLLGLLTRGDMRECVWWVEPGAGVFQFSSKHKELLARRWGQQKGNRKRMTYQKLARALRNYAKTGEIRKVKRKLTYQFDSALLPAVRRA
Method in brief: as §1

ELK3 = target: T6, ELK3 (Homo sapiens, UniProt P41970 1-407); settings: protein: recombinant; tags: N-terminal GST; dsDNA, one strand shown
T6 sequence: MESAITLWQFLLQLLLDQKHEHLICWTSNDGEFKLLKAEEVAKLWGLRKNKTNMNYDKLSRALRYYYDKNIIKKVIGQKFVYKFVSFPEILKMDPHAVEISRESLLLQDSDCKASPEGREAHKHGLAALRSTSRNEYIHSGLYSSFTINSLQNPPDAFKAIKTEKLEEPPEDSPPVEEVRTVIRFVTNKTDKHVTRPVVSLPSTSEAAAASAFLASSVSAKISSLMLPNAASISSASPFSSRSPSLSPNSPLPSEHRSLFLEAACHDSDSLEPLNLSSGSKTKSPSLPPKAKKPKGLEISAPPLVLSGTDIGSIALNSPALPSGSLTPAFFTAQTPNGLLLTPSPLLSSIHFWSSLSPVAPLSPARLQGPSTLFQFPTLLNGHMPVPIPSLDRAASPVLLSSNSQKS
Method in brief: as §1

FEV = target: T7, FEV (Homo sapiens, UniProt Q99581 1-238); settings: protein: recombinant; tags: N-terminal GST; dsDNA, one strand shown
T7 sequence: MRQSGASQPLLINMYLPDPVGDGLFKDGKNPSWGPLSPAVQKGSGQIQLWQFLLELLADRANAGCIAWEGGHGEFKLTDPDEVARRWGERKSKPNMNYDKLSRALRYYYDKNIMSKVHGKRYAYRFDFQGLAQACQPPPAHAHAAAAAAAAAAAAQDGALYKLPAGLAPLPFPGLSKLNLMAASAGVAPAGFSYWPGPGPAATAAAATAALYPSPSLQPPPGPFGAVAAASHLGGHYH
Method in brief: as §1

ETV5 = ETV5 (Homo sapiens, UniProt P41161 1-510); settings: protein: recombinant; tags: N-terminal GST; dsDNA, one strand shown
ETV5, sequence (P41161 whole entry): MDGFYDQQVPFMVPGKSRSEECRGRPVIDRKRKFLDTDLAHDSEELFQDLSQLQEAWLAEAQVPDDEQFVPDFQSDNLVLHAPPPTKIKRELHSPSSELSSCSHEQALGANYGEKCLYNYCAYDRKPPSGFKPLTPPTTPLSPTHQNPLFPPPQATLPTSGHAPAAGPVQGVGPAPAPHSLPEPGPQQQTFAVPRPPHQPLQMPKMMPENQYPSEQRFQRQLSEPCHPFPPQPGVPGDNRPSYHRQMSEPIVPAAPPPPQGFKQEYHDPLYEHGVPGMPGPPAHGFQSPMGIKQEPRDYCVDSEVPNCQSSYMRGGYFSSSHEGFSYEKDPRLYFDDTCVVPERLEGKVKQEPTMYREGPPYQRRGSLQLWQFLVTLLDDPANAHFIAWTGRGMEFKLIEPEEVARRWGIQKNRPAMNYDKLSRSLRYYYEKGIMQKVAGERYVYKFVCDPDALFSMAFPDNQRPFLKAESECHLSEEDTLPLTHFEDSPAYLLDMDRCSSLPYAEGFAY
Method in brief: as §1

HSF1 = HSF1 (Homo sapiens, UniProt Q00613 1-529); settings: protein: recombinant; tags: N-terminal GST; chain copies: 3; dsDNA, one strand shown
HSF1, sequence (Q00613 whole entry): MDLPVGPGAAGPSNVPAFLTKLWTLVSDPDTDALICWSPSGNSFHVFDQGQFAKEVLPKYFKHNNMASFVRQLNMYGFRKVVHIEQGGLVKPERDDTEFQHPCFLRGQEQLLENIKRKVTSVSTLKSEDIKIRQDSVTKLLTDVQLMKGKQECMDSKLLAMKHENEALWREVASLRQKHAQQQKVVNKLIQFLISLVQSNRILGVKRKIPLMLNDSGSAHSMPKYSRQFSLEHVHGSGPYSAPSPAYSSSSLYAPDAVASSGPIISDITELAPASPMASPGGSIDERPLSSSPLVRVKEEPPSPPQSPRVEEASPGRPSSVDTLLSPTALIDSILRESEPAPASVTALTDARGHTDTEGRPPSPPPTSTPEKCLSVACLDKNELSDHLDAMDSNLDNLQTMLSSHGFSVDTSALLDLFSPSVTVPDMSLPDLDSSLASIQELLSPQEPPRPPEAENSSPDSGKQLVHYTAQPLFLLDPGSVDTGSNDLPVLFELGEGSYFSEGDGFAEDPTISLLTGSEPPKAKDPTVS
Method in brief: as §1

SPIC = target: T8, SPIC (Homo sapiens, UniProt Q8N5J4 1-248); settings: protein: recombinant; tags: N-terminal GST; dsDNA, one strand shown
T8 sequence: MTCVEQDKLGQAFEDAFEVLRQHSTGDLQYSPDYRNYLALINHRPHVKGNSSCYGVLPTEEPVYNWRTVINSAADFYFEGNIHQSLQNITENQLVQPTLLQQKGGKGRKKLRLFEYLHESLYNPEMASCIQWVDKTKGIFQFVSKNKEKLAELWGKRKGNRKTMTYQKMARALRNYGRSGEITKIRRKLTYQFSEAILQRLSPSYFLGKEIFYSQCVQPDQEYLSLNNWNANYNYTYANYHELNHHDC
Method in brief: as §1

ELF4 = ELF4 (Homo sapiens, UniProt Q99607 1-663); settings: protein: recombinant; tags: N-terminal GST; dsDNA, one strand shown
ELF4, sequence (Q99607 whole entry): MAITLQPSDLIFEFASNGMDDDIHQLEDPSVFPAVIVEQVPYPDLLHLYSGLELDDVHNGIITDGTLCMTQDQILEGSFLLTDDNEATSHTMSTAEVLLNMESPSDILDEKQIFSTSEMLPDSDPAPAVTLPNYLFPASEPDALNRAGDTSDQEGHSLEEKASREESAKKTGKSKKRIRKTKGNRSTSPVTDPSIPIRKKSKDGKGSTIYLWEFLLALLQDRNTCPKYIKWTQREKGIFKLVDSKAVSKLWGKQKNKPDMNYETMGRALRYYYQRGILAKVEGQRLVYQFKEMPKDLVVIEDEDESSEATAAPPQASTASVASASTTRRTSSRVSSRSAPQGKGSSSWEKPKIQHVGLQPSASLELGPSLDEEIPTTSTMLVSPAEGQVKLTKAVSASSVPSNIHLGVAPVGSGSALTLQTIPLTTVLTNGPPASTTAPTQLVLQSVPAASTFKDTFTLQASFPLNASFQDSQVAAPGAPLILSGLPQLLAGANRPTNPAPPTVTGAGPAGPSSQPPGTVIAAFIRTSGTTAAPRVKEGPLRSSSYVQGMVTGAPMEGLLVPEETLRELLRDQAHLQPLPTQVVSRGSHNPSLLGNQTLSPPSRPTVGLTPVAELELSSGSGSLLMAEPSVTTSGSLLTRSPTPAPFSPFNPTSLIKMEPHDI
Method in brief: as §1

ELK4 = target: T9, ELK4 (Homo sapiens, UniProt P28324-2 1-405); settings: protein: recombinant; tags: N-terminal GST; dsDNA, one strand shown
T9 sequence: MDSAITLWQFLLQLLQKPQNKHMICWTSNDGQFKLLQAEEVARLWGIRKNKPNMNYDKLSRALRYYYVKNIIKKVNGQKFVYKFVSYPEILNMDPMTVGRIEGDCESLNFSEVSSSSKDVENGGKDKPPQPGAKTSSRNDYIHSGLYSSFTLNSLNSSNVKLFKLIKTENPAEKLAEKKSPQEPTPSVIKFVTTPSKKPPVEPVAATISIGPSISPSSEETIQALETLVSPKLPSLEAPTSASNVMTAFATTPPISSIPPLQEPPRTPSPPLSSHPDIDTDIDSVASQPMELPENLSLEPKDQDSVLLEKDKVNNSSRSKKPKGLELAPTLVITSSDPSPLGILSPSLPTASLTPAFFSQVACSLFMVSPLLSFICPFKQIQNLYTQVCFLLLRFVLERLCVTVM
Method in brief: as §1

ETV2 = target: T10, ETV2 (Homo sapiens, UniProt O00321 1-342); settings: protein: recombinant; tags: N-terminal GST; dsDNA, one strand shown
T10 sequence: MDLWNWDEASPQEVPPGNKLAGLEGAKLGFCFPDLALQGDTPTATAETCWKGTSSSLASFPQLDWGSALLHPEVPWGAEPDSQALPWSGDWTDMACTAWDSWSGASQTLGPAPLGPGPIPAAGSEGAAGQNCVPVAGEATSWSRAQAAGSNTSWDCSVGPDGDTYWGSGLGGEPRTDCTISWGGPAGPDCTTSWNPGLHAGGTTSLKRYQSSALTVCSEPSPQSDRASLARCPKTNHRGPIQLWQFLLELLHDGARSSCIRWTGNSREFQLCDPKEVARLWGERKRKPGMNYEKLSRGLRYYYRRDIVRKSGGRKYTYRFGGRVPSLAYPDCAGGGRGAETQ
Method in brief: as §1

ELF3 = target: T11, ELF3 (Homo sapiens, UniProt P78545 1-371); settings: protein: recombinant; tags: N-terminal GST; dsDNA, one strand shown
T11 sequence: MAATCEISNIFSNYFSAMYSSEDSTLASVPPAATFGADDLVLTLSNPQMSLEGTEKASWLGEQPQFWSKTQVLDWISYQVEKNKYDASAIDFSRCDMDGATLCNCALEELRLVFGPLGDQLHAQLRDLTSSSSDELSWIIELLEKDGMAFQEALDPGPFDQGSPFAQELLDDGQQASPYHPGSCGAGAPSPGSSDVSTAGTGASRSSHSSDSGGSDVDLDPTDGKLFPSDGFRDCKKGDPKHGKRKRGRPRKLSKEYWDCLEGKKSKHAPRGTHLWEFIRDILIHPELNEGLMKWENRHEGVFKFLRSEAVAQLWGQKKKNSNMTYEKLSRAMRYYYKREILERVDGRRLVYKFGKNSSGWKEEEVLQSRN
Method in brief: as §1

CRX = CRX (Homo sapiens, UniProt O43186 1-299); settings: protein: recombinant; tags: N-terminal GST; dsDNA, one strand shown
CRX, sequence (O43186 whole entry): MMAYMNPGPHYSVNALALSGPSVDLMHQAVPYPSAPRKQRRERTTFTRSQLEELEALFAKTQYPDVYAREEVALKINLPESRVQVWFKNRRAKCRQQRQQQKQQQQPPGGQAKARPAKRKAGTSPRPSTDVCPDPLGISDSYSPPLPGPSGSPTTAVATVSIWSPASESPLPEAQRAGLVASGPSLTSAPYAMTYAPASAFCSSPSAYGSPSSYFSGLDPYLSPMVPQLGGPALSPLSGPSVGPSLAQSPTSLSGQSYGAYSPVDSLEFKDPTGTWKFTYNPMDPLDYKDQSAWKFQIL
Method in brief: as §1

ETV1 = ETV1 (Homo sapiens, UniProt P50549 1-477); settings: protein: recombinant; tags: N-terminal GST; dsDNA, one strand shown
ETV1, sequence (P50549 whole entry): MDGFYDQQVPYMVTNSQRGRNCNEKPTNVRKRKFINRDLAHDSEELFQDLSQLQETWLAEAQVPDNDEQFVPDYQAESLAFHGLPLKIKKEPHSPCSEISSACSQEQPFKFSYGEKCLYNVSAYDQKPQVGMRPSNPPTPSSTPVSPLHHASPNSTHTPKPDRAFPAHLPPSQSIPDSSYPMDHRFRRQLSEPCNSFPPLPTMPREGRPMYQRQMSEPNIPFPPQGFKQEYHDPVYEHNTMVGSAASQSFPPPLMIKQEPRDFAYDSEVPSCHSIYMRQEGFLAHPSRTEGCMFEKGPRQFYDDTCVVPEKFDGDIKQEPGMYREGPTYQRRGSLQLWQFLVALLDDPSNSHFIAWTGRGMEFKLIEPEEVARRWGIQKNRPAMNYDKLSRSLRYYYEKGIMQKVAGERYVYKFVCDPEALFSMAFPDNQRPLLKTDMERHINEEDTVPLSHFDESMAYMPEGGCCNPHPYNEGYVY
Method in brief: as §1

TTATCG
binding signal (FLI1): 1.17 fold enrichment (6-mer frequency, TF over GST control) | binding signal (ELK1): 1.28 fold enrichment (6-mer frequency, TF over GST control) | binding signal (GABPA): 1.3 fold enrichment (6-mer frequency, TF over GST control) | binding signal (ERG): 1.3 fold enrichment (6-mer frequency, TF over GST control) | binding signal (ELF1): 1.25 fold enrichment (6-mer frequency, TF over GST control) | binding signal (EHF): 1.25 fold enrichment (6-mer frequency, TF over GST control) | binding signal (SPI1): 1.15 fold enrichment (6-mer frequency, TF over GST control) | binding signal (SPIB): 1.13 fold enrichment (6-mer frequency, TF over GST control) | binding signal (ELK3): 1.17 fold enrichment (6-mer frequency, TF over GST control) | binding signal (FEV): 1.21 fold enrichment (6-mer frequency, TF over GST control) | binding signal (ETV5): 1.25 fold enrichment (6-mer frequency, TF over GST control) | binding signal (HSF1): 1.99 fold enrichment (6-mer frequency, TF over GST control) | binding signal (SPIC): 1.33 fold enrichment (6-mer frequency, TF over GST control) | binding signal (ELF4): 1.27 fold enrichment (6-mer frequency, TF over GST control) | binding signal (ELK4): 1.37 fold enrichment (6-mer frequency, TF over GST control) | binding signal (ETV2): 1.18 fold enrichment (6-mer frequency, TF over GST control) | binding signal (ELF3): 1.22 fold enrichment (6-mer frequency, TF over GST control) | binding signal (CRX): 2.79 fold enrichment (6-mer frequency, TF over GST control) | binding signal (ETV1): 1.2 fold enrichment (6-mer frequency, TF over GST control)
